{"source": "PubChem BioAssay (NCATS)", "note": "Inconclusive results are not listed. Values without a mark were called inactive. Calls of active or inactive are those of the source. Calls follow the shape of the dose curve; as a rule, active = well fitted inhibition curve with a large enough effect; inconclusive = small, poorly fitted or top-dose-only effect; inactive = no such curve, though single readings can be large or run the other way. % is scaled to controls: 0 for no effect and ±100 for the full control effect; potency is read from the fitted curve at half-maximal effect."}
{"target": "Nuclear receptor ROR-gamma (Homo sapiens) (UniProt P51449)", "sequence (P51449 whole entry, looked up)": "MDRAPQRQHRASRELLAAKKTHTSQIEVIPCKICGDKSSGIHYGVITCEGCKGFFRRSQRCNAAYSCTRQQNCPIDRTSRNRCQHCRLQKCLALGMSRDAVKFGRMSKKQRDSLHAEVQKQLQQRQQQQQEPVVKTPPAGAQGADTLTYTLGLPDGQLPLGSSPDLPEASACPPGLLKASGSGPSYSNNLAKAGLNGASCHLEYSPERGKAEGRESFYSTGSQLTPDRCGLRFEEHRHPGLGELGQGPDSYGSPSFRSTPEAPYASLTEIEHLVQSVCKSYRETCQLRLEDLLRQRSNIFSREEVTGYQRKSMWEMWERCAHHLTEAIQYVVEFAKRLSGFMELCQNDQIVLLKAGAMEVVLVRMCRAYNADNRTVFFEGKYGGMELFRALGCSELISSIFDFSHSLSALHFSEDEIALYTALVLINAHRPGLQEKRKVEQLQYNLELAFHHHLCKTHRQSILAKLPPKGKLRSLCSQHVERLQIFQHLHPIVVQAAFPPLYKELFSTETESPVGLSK", "assay": "qHTS assay for small molecule antagonists of the retinoid-related orphan receptor gamma (ROR-gamma) signaling pathway (AID 651802); also: nearly all actives have a fitted effect of over 60% in size", "conditions": "ROR-gamma antagonist cell reporter assay; series mostly up to 92.2 µM; activity change, negative = inhibition: at the top concentration", "source_text": "National Center for Advancing Translational Sciences [NCATS]\nNIH Chemical Genomics Center [NCGC]\nNational Institutes of Environmental Health Sciences [NIEHS]\nNational Toxicology Program [NTP]\nNuclear steroid hormone receptors are involved in many biological processes including inflammatory responses, cell proliferation, and apoptosis. Environmental factors or compounds disrupting these nuclear receptor pathways and gene expression may promote susceptibility to immunotoxicants and autoimmune diseases. One important group of these expression factors are the retinoid-related orphan receptors. To assess compounds that may interfere with the retinoid-related orphan receptor gamma (ROR-gamma) transcription factor, a cell-based luciferase assay was used.\nThe CHO cell-based assay utilizes a TET-inducible ROR expression factor and ROR response element-LUC reporter gene. Reporter activity was induced using doxycycline and measured after 16hr incubation. Luminescence was read using Viewlux (PerkinElmer), where a decrease in reporter activity would show a decrease in luminescence.\n1,000 cells in 4 uL/well were dispensed into white wall/solid bottom 1536-well plates using a Multidrop Combi (Thermo Scientific) dispenser. Following transfer of 23 nL compound or DMSO vehicle by a pin tool, the plates were treated with 1 ul doxycycline to induce reporter gene activity. After 16hr incubation at 37C and 5% CO2, 5uL one-glo (promega) was added to each plate and following 30 min incubation at room temperature, luminescence was quantified on a ViewLux (PerkinElmer) plate reader.", "units": {"activity change, negative = inhibition": "%"}}
{"smiles": "CCC(C)=O", "activity change, negative = inhibition": -2.75}
{"smiles": "CC(C)(O)CCC(C)(C)O", "activity change, negative = inhibition": 47.3}
{"smiles": "COc1cccc(N)c1", "activity change, negative = inhibition": 22.6}
{"smiles": "NC(=O)/N=N/C(N)=O", "activity change, negative = inhibition": -26}
{"smiles": "Cc1ccc(C(=O)O)cc1", "activity change, negative = inhibition": 2.74}
{"smiles": "CCC(C)(C)C(=O)O", "activity change, negative = inhibition": 13.2}
{"smiles": "CC/C(C)=N/O", "activity change, negative = inhibition": 27}
{"smiles": "CSc1ccc(C=O)cc1", "activity change, negative = inhibition": 13.8}
{"smiles": "C=CCOC(=O)COCCC(C)C", "activity change, negative = inhibition": 44.5}
{"smiles": "CC(C)C(C)C", "activity change, negative = inhibition": 13.8}
{"smiles": "CCOCCO", "activity change, negative = inhibition": -13.2}
{"smiles": "C[C@@H]1CC2(OC[C@]3(C)O[C@H]23)O[C@H]2C[C@@]3(C)[C@@H]4CC[C@H]5C(C)(C)C(O[C@@H]6OC[C@@H](O)[C@H](O)[C@H]6O)CC[C@@]56C[C@@]46CC[C@]3(C)[C@@H]12", "note": "(stereo not given in full)", "activity change, negative = inhibition": -13.6}
{"smiles": "CC(=O)OCCC(C)C", "activity change, negative = inhibition": 18.3}
{"smiles": "Cc1cc(C)cc([N+](=O)[O-])c1", "activity change, negative = inhibition": 6.19}
{"smiles": "COCCOC(=O)c1ccccc1C(=O)OCCOC", "activity change, negative = inhibition": 13.1}
{"smiles": "C1COC1", "activity change, negative = inhibition": 31.4}
{"smiles": "NC(=O)CCCCC(N)=O", "activity change, negative = inhibition": 28.2}
{"smiles": "CCCCC/C=C/C=C/C=O", "Potency": "33.5 µM (active)"}
{"smiles": "CCCCC(CC)COCC1CO1", "note": "(stereo not given)", "activity change, negative = inhibition": -6.54}
{"smiles": "CCCCC(CC)C(=O)O", "note": "(stereo not given)", "activity change, negative = inhibition": 20.6}
{"smiles": "O=C(O)c1cccc(Cl)c1Cl", "activity change, negative = inhibition": 26.8}
{"smiles": "Cc1ccccc1C(=O)O", "activity change, negative = inhibition": -1.17}
{"smiles": "CCCCC(CC)CO", "note": "(stereo not given)", "activity change, negative = inhibition": 5.64}
{"smiles": "NCCCCCCN", "activity change, negative = inhibition": 0.624}
{"smiles": "CC(C)=CCl", "activity change, negative = inhibition": 18.9}
{"smiles": "CC(=O)c1cc(C)oc1C", "activity change, negative = inhibition": -3.13}
{"smiles": "CC(C)N(C)C", "activity change, negative = inhibition": 19.3}
{"smiles": "C=CC(=O)OCCCC", "activity change, negative = inhibition": 21.1}
{"smiles": "CC(C)Cc1nccs1", "activity change, negative = inhibition": 17.2}
{"smiles": "Cc1ccc2c(c1[N+](=O)[O-])C(=O)c1ccccc1C2=O", "activity change, negative = inhibition": 38.5}
{"smiles": "O=C(O)c1ccccc1Cl", "activity change, negative = inhibition": -14.2}
{"smiles": "Nc1ccccc1[N+](=O)[O-]", "activity change, negative = inhibition": -9.83}
{"smiles": "CNC(=O)c1ccccc1", "activity change, negative = inhibition": 5.34}
{"smiles": "Cc1ccc(C)c(N)c1", "activity change, negative = inhibition": 3.94}
{"smiles": "O=C(O)CN(CC(=O)O)CC(=O)O", "activity change, negative = inhibition": -7.17}
{"smiles": "CCC(=O)/C=C/C1C(C)=CCCC1(C)C", "note": "(stereo not given)", "activity change, negative = inhibition": -2.13}
{"smiles": "Cc1ccc(Cl)cc1", "activity change, negative = inhibition": -2.18}
{"smiles": "O=Cc1ccc(Cl)cc1", "activity change, negative = inhibition": 39}
{"smiles": "c1ccc2c(c1)Oc1ccccc1S2", "activity change, negative = inhibition": -2.84}
{"smiles": "C=Cc1ccc(C=C)cc1", "activity change, negative = inhibition": -11.7}
